The values that follow come from the supplement of paper PMC11537057.

Where a name gives a salt, the structure may show the parent alone. Among all 1,700 compounds or so, about 15 (0.9%) showed activity.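 Rule for the calls: active = infection cut by 80% or more with cell growth above 90% in both runs; inactive = the rest.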 Many of the other results were omitted from the sample, so actives are more common in it than they were.

The test system of this experiment is HSV-1 strain 17 YFP-ICP4 in A549. Put plainly: HSV-1 infection relative to DMSO (ICP4-YFP per H2B-RFP signal); higher = more viral infection (less antiviral activity), active = hit call of the paper. The following applies: 10 µM; 48 h; MOI: 0.1. On the procedure: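 Selleck FDA-approved library (L1300) screened in duplicate at 10 µM on A549 H2B-mRuby cells in 384-well plates, infected with HSV-1 strain 17 YFP-ICP4 at MOI 0.1 one hour before drug addition. Imaged after 2 days at 37°C. Cell growth (H2B-RFP) and infection (ICP4-YFP) are expressed as % of DMSO-treated wells. Hits: growth >90% and infection <20% of DMSO.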
Regarding `COc1nc2ccc(Br)cc2cc1[C@@H](c1ccccc1)[C@@](O)(CCN(C)C)c1cccc2ccccc12` [Bedaquiline], the HSV-1 infection was 114% (inactive).
As for `COc1nc2ccc(Br)cc2cc1[C@@H](c1ccccc1)[C@@](O)(CCN(C)C)c1cccc2ccccc12` [Bedaquiline fumarate], the figure is 111% (inactive); as for `Cc1cn(-c2cc(NC(=O)c3ccc(C)c(Nc4nccc(-c5cnccn5)n4)c3)cc(C(F)(F)F)c2)cn1` [Radotinib], 34.8% (inactive); as for `C[N+](C)(C)CCO.O=C([O-])C(O)C(O)C(=O)O` (stereo not given) [Choline bitartrate], 97.1% (inactive).
As for `C[C@H](NC(=O)[C@@H](Cc1ccc2ccccc2c1)NC(=O)[C@@H](C)N)C(=O)N[C@@H](Cc1c[nH]c2ccccc12)C(=O)N[C@H](Cc1ccccc1)C(=O)N[C@@H](CCCCN)C(N)=O`, the figure is 97.6% (inactive); as for `Cn1ncc(Cl)c1-c1cc(C(=O)N[C@H](CN)Cc2cccc(F)c2)sc1Cl`, 52.8% (inactive).
As for `CN(C)N(C)C(=O)[C@@]1(Cc2ccccc2)CCCN(C(=O)[C@@H](Cc2c[nH]c3ccccc23)NC(=O)C(C)(C)N)C1` [Anamorelin], the figure is 97% (inactive).
Take `CN1CCc2nc(C(=O)N[C@@H]3C[C@@H](C(=O)N(C)C)CC[C@@H]3NC(=O)C(=O)Nc3ccc(Cl)cn3)sc2C1` [Edoxaban]: the HSV-1 infection is 115% (inactive).
Regarding `CN1CCc2nc(C(=O)N[C@@H]3C[C@@H](C(=O)N(C)C)CC[C@@H]3NC(=O)C(=O)Nc3ccc(Cl)cn3)sc2C1` [Edoxaban tosylate Monohydrate], the HSV-1 infection was 124% (inactive).
For `Cc1ccccc1-c1cc(N2CCN(C)CC2)ncc1N(C)C(=O)C(C)(C)c1cc(C(F)(F)F)cc(C(F)(F)F)c1` [Netupitant], the HSV-1 infection was 114% (inactive).
Consider `CC(=O)Oc1c(C)c(C)c2c(c1C)CCC(C)(CCC[C@H](C)CCC[C@H](C)CCCC(C)C)O2` (stereo not given in full) [Vitamin E Acetate], for which the HSV-1 infection is 116% (inactive).
`CC(=O)Oc1ccccc1C(=O)O.CC(=O)Oc1ccccc1C(=O)O.NC(N)=O` [Carbasalate Calcium]: the HSV-1 infection is 90.3% (inactive).
Turning to `CNS(=O)(=O)C[C@H]1CC[C@H](N(C)c2[nH]cnc3nccc2-3)CC1`, the HSV-1 infection was 102% (inactive).
Consider `Cc1cc(S(=O)(=O)O)c2c(C)ccc(C(C)C)cc1-2` [Sodium gualenate], for which the HSV-1 infection is 93% (inactive).
As for `COc1ccc(C[C@@H]2c3cc(OC)c(OC)cc3CC[N@+]2(C)CCC(=O)OCCCCCOC(=O)CC[N@@+]2(C)CCc3cc(OC)c(OC)cc3[C@H]2Cc2ccc(OC)c(OC)c2)cc1OC` [Cisatracurium Besylate], the figure is 90.4% (inactive); as for `NC(=O)[C@@H]1CC[C@@H]2CN1C(=O)N2OS(=O)(=O)O` [Avibactam sodium], 116% (inactive).
Turning to `CN(C)c1ccc2nc3ccc(=[N+](C)C)cc-3sc2c1` [Methylene Blue], the HSV-1 infection is 3.01% (active).
In the case of `COc1cc(S(=O)(=O)O)ccc1O` [Sulfogaiacol], the HSV-1 infection was 93.8% (inactive).
As for `N#CC1(c2ccc(NC(=O)c3cccnc3NCc3ccncc3)cc2)CCCC1`, the HSV-1 infection is 91.6% (inactive).
Then `CCCCc1nc2cc(/C=C/C(=O)NO)ccc2n1CCN(CC)CC` [Pracinostat (SB939)], with 44.1% (inactive); and `C[C@@H](O)[C@@H]1NC(=O)[C@H](CCCCN)NC(=O)[C@@H](Cc2c[nH]c3ccccc23)NC(=O)[C@H](Cc2ccccc2)NC(=O)[C@@H](NC(=O)[C@H](N)Cc2ccccc2)CSSC[C@@H](C(=O)N[C@H](CO)[C@@H](C)O)NC1=O` [Octreotide Acetate], with 93.8% (inactive).
With `CC1=NN(c2ccc(C)c(C)c2)C(=O)/C1=N\Nc1cccc(-c2cccc(C(=O)O)c2)c1O` [Eltrombopag], the HSV-1 infection is 82.4% (inactive).
Regarding `CC1=NN(c2ccc(C)c(C)c2)C(=O)/C1=N\Nc1cccc(-c2cccc(C(=O)O)c2)c1O` [Eltrombopag Olamine], the HSV-1 infection is 99% (inactive).
Then `CS(=O)(=O)n1cc2c(n1)CN([C@H]1CO[C@H](c3cc(F)ccc3F)[C@@H](N)C1)C2` [Omarigliptin (MK-3102)], with 106% (inactive); and `CCCCCCCCCCCCCCCCOc1nc2ccc(C)cc2c(=O)o1` [Cetilistat], with 103% (inactive).
For the molecule `CCOc1cc2ncc(C#N)c(Nc3ccc(OCc4ccccn4)c(Cl)c3)c2cc1NC(=O)/C=C/CN(C)C` [Neratinib (HKI-272)], the HSV-1 infection was 73.4% (inactive).
Then `CC(=O)N1C[C@H](O)C[C@H]1C(=O)O` [Oxaceprol], with 97.8% (inactive).
For the molecule `COC[C@H]1C[C@@H](c2nc(-c3ccc4c(c3)COc3cc5c(ccc6nc([C@@H]7CC[C@H](C)N7C(=O)[C@@H](NC(=O)OC)C(C)C)[nH]c65)cc3-4)c[nH]2)N(C(=O)[C@H](NC(=O)OC)c2ccccc2)C1` [Velpatasvir], the HSV-1 infection was 102% (inactive).
In the case of `CCC/N=C1\S/C(=C\c2ccc(OC[C@H](O)CO)c(Cl)c2)C(=O)N1c1ccccc1C` [Ponesimod], the HSV-1 infection was 57.6% (inactive).
For the molecule `CCOc1ccc(Cc2cc([C@]34OC[C@](CO)(O3)[C@@H](O)[C@H](O)[C@H]4O)ccc2Cl)cc1` [Ertugliflozin], the HSV-1 infection was 114% (inactive).
On to `C=C1CC[C@H](O)C/C1=C/C=C1\CCC[C@]2(C)[C@@H]([C@H](C)CCCC(C)(C)O)CC[C@@H]12` [Calcifediol], for which the HSV-1 infection is 89.7% (inactive).
On to `CCOC(=O)N[C@@H]1CC[C@@H]2[C@@H](C1)C[C@H]1C(=O)O[C@H](C)[C@H]1[C@H]2/C=C/c1ccc(-c2cccc(F)c2)cn1` [Vorapaxar], for which the HSV-1 infection was 113% (inactive).
`CN[C@@H]1[C@@H](O)[C@@H](O[C@@H]2[C@@H](O)[C@H](O[C@H]3O[C@H](CN)[C@@H](O)[C@H](O)[C@H]3O)[C@@H](N)C[C@H]2NC(=O)[C@@H](O)CN)OC[C@]1(C)O` [Isepamicin Sulphate]: the HSV-1 infection is 124% (inactive).
Then `CO/N=C(\C(=O)N[C@@H]1C(=O)N2C(C(=O)[O-])=C(C[n+]3cccc4c3CCC4)CS[C@H]12)c1csc(N)n1` [Cefpirome sulfate], with 108% (inactive).
For `CC(C)(CO)C(O)C(=O)NCCCO` (racemic) [DL-Panthenol], the HSV-1 infection was 94% (inactive).
